According to the supplement of paper PMC10849652:
About 7,900 targets were measured; listed, in parts, are those with a hit and a random draw of the rest. About 0.6% of all pairs of compound and target were hits. Unmarked numbers belong to inactive results.

What was measured:
Experiment in all cases: log2 fold change, soluble protein after heating vs DMSO (PISA); higher = thermal stabilisation; K562 cells, 10 uM, 30 min; active = over 0.2 and 3.5 SD of the protein, either way, in both replicates (recomputed)
[1] = compound: CC[C@@H]1C(=O)N(C)c2cnc(Nc3ccc(C(=O)NC4CCN(C)CC4)cc3OC)nc2N1C1CCCC1
How it was run: (§1)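 Soluble protein was defined as the supernatant after 21,000xg for 90 min. It came from K562 cells at 2×10^6 cells/mL given 10 μM compound for 30 min, heated in aliquots for 3 min across 48°C-58°C, pooled, and extracted in PBS with 0.5% NP-40 at 4°C, and was quantified by TMTpro 16plex LC-MS/MS with equalised channel sums. Thermal stability against control samples, from duplicates, is reported as log2 fold change.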

volasertib = compound: CC[C@@H]1C(=O)N(C)c2cnc(Nc3ccc(C(=O)N[C@H]4CC[C@H](N5CCN(CC6CC6)CC5)CC4)cc3OC)nc2N1C(C)C [volasertib]
How it was run: as §1

[2] = compound: CC[C@H](C)N1C=C(C2=C(C=C(C=C21)C3=CN=C(C=C3)N4CCNCC4)C(=O)NCC5=C(C=C(NC5=O)C)C)C
How it was run: as §1

epoxomicin = compound: CC[C@H](C)[C@@H](C(=O)N[C@@H]([C@@H](C)O)C(=O)N[C@@H](CC(C)C)C(=O)[C@]1(CO1)C)NC(=O)[C@H]([C@@H](C)CC)N(C)C(=O)C [epoxomicin]
How it was run: as §1

[3] = compound: CCn1c(C(=O)N(C2CC2)C2CC2)cc2c3c(ncn3C)c(Nc3cc(C)n(C)n3)nc21
How it was run: as §1

[4] = compound: CCn1cc(-c2ccnc3[nH]c(-c4cccc(CN(C)C)c4)cc23)c(-c2ccc(NC(=O)N(C)C)cc2)n1
How it was run: as §1

[5] = compound: CN(C)CC(=O)Nc1ccc2[nH]c(=O)c3ccccc3c2c1
How it was run: as §1

rosiglitazone = compound: CN(CCOC1=CC=C(C=C1)C[C@H]2C(=O)NC(=O)S2)C3=CC=CC=N3 (racemic) [rosiglitazone]
How it was run: as §1

[6] = compound: CN1C2=C(C3=C1C(=O)N(N=C3)CC4=CC(=CC=C4)N)SC(=C2)S(=O)C
How it was run: as §1

[7] = compound: CN1CCC(CNc2ccc3ncc(-c4cccc(OC(F)(F)F)c4)n3n2)CC1
How it was run: as §1

saracatinib = compound: CN1CCN(CCOc2cc(OC3CCOCC3)c3c(Nc4c(Cl)ccc5c4OCO5)ncnc3c2)CC1 [saracatinib]
How it was run: as §1

sotrastaurin = compound: CN1CCN(c2nc(C3=C(c4c[nH]c5ccccc45)C(=O)NC3=O)c3ccccc3n2)CC1 [sotrastaurin]
How it was run: as §1

alvocidib = compound: CN1CC[C@H](c2c(O)cc(O)c3c(=O)cc(-c4ccccc4Cl)oc23)[C@H](O)C1 [alvocidib]
How it was run: as §1

Tubastatin A = compound: CN1CCc2c(c3ccccc3n2Cc2ccc(C(=O)NO)cc2)C1 [Tubastatin A]
How it was run: as §1

[8] = compound: CNC(=O)C1=CC=CC=C1NC2=NC(=NC=C2Cl)NC3=C(C=C(C=C3)N4CCOCC4)OC
How it was run: as §1

defactinib = compound: CNC(=O)c1ccc(Nc2ncc(C(F)(F)F)c(NCc3nccnc3N(C)S(C)(=O)=O)n2)cc1 [defactinib]
How it was run: as §1

rucaparib = compound: CNCc1ccc(-c2[nH]c3cc(F)cc4c3c2CCNC4=O)cc1 [rucaparib]
How it was run: as §1

[9] = compound: CNc1nc(-c2ccc3c(N)n[nH]c3c2)cc(N2C[C@@H](C(=O)NC3CCCCC3)CC[C@H]2C)n1
How it was run: as §1

encorafenib = compound: COC(=O)N[C@@H](C)CNc1nccc(-c2cn(C(C)C)nc2-c2cc(Cl)cc(NS(C)(=O)=O)c2F)n1 [encorafenib]
How it was run: as §1

[10] = compound: COC(=O)[C@H](CCSC)NC(=O)C1=C(C=C(C=C1)NC[C@H](CS)N)C2=CC=CC=C2
How it was run: as §1

Chain of UniProt Q96AD5 (Q96AD5 whole entry, looked up): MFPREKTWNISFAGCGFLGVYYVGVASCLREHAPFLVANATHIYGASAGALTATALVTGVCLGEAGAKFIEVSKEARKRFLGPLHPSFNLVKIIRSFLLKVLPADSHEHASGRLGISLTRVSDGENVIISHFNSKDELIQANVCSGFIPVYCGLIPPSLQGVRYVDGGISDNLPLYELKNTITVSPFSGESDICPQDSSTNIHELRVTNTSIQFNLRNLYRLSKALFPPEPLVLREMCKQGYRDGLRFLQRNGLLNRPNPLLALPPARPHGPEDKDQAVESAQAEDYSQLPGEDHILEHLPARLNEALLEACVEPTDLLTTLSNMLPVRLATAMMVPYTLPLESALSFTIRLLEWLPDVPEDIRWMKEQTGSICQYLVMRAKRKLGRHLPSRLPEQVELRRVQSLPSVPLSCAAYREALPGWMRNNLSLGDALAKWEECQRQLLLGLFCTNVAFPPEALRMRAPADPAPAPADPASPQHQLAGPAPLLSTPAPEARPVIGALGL
Chain of UniProt P10644 (P10644 whole entry, looked up): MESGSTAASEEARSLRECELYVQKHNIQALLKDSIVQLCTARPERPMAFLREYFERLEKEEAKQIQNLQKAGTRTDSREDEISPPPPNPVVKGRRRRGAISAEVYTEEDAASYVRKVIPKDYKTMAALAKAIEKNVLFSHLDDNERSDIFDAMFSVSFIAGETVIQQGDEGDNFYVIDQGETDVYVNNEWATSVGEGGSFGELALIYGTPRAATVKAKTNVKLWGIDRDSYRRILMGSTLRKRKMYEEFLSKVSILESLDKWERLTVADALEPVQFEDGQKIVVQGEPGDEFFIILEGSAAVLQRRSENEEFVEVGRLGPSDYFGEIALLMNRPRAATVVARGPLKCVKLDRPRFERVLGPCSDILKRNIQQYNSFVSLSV
Chain of UniProt P53801 (P53801 whole entry, looked up): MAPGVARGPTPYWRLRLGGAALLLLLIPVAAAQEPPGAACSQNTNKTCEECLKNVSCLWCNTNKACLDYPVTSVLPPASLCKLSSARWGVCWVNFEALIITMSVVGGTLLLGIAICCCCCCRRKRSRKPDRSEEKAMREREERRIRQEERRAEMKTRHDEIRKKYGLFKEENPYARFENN
Chain of UniProt Q9UPN7 (Q9UPN7 whole entry, looked up): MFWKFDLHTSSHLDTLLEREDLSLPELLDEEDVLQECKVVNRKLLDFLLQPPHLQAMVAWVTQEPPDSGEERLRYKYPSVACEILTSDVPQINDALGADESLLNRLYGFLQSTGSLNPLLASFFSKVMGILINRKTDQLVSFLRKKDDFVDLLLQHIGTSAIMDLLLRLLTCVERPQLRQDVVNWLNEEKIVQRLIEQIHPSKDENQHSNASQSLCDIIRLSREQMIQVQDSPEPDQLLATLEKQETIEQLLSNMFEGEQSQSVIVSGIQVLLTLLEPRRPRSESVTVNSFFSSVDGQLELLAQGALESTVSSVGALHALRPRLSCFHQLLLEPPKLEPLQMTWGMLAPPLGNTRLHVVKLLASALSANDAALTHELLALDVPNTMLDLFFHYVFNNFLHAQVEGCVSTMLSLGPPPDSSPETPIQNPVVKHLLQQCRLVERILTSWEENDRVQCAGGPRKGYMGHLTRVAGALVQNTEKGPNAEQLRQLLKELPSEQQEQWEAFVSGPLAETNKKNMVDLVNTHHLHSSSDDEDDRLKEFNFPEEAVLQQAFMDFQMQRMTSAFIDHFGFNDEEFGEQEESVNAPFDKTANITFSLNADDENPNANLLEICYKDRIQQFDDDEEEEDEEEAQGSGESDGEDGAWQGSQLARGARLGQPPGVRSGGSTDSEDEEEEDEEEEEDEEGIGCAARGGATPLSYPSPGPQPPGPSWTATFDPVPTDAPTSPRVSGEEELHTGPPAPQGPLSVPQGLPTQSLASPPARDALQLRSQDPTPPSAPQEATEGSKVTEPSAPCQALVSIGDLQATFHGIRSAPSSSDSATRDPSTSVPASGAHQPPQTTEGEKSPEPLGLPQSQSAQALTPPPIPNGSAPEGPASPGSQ
Chain of UniProt Q02156 (Q02156 whole entry, looked up): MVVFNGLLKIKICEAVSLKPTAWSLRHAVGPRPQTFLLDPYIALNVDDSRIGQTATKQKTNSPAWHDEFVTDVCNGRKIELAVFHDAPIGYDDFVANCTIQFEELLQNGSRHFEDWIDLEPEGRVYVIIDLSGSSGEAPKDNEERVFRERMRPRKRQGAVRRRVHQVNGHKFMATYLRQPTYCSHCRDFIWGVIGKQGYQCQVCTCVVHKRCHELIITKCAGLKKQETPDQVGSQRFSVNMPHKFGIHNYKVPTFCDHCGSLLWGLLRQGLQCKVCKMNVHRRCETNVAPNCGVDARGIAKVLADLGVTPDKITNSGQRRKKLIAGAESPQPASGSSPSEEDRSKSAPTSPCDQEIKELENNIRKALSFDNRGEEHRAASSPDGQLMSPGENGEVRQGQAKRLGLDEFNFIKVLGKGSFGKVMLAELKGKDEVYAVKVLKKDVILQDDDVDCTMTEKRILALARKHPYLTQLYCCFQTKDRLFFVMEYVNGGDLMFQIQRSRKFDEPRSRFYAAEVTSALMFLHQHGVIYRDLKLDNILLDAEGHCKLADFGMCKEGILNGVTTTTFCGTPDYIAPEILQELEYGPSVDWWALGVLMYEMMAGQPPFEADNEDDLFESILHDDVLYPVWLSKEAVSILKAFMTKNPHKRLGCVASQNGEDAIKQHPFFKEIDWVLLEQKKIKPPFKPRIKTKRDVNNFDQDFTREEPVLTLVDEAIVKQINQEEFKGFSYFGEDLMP
Chain of UniProt Q8N5Y8 (Q8N5Y8 whole entry, looked up): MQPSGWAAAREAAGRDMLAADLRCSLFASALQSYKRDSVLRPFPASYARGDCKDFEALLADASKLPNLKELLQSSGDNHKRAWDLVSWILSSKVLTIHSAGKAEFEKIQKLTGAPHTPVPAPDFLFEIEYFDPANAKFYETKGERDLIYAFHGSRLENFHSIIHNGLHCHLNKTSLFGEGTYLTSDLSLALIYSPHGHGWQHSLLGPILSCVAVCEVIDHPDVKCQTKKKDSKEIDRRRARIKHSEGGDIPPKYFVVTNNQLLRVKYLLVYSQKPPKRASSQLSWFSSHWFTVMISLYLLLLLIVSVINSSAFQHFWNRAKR
Chain of UniProt Q13523 (Q13523 whole entry, looked up): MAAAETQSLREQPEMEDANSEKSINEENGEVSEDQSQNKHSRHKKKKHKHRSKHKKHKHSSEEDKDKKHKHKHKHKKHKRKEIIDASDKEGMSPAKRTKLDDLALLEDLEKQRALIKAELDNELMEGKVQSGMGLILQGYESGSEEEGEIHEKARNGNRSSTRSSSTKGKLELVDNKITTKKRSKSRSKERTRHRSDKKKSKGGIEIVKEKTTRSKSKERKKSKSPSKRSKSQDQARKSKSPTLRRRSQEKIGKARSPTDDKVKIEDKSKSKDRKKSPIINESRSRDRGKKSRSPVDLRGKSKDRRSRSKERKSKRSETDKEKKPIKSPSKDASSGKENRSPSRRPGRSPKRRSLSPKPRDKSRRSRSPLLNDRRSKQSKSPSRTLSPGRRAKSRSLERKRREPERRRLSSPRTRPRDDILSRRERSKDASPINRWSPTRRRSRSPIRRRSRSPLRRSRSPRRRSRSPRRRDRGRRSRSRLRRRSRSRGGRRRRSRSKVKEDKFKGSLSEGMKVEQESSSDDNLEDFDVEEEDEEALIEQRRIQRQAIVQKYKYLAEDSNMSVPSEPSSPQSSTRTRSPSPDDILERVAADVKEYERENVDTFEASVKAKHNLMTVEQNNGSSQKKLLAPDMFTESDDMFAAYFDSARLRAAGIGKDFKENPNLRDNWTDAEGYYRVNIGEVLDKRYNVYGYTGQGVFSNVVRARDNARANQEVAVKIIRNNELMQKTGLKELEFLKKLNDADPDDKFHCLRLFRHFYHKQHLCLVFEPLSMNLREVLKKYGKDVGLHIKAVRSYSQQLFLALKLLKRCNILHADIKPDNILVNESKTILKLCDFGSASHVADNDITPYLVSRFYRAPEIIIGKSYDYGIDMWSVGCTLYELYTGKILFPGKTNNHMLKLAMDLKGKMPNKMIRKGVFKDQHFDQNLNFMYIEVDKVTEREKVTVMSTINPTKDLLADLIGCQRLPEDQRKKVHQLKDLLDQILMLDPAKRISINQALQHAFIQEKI
Chain of UniProt Q6L8Q7 (Q6L8Q7 whole entry, looked up): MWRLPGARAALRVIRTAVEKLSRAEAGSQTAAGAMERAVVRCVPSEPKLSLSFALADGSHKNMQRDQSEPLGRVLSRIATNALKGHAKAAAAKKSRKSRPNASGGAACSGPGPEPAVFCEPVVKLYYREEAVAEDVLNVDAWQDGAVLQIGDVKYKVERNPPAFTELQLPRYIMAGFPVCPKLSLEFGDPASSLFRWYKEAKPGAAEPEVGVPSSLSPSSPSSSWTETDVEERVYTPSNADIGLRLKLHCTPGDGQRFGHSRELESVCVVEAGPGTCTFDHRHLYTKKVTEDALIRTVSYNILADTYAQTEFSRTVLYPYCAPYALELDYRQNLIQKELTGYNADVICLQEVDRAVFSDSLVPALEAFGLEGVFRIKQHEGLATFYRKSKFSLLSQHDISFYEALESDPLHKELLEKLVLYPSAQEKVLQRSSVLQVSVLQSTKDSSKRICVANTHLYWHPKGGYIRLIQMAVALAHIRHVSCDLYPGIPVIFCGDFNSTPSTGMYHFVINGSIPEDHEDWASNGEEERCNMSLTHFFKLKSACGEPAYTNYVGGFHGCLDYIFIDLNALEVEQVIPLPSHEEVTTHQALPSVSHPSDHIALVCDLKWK
Chain of UniProt Q86YH6 (Q86YH6 whole entry, looked up): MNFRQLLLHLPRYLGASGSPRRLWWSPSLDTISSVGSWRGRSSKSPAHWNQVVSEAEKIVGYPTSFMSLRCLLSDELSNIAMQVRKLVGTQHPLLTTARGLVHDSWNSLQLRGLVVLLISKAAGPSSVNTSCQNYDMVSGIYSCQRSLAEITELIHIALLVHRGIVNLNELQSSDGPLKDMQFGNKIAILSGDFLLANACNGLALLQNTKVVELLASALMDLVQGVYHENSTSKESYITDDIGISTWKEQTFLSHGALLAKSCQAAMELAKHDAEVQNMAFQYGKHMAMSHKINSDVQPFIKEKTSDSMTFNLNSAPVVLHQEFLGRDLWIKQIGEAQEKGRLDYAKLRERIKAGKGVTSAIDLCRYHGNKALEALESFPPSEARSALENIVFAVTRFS

Target	log2 fold change [1]	log2 fold change (volasertib)	log2 fold change [2]	log2 fold change (epoxomicin)	log2 fold change [3]	log2 fold change [4]	log2 fold change [5]	log2 fold change (rosiglitazone)	log2 fold change [6]	log2 fold change [7]	log2 fold change (saracatinib)	log2 fold change (sotrastaurin)	log2 fold change (alvocidib)	log2 fold change (Tubastatin A)	log2 fold change [8]	log2 fold change (defactinib)	log2 fold change (rucaparib)	log2 fold change [9]	log2 fold change (encorafenib)	log2 fold change [10]
PARP16 isoform 3 (UniProt Q8N5Y8)	0.103	-0.025	0.067	0.029	0.006	-0.252 (active)	0.061	0.09	-0.008	0.096	0.175	-0.038	-0.054	0.005	-0.009	0.046	0.198	-0.042	-0.087	-0.005
PHF5A (UniProt Q7RTV0)	0.013	0.065	-0.061	0.051	0.014	0.087	-0.063	-0.062	-0.017	0.017	0.069	0.047	0.045	-0.027	0.05	0.141	0.04	-0.086	-0.017	0.023
PYGL (UniProt P06737)	-0.091	-0.262 (active)	0.008	-0.02	-0.081	0.016	-0.001	0.018	-0.006	0.029	0.063	-0.006	0.097	-0.007	-0.185	-0.039	-0.028	-0.065	0.037	0.008
PRPF4B (UniProt Q13523)	0.025	-0.17	0.027	-0.174	-0.005	0.104	-0.049	0.011	0.081	0.019	-0.064	-0.047	-0.052	0.085	-0.209	-0.32	0.022	-0.146	0.02	0.046
PSMD12 (UniProt O00232)	0.03	0.158	0.02	-0.278	-0.008	0.017	-0.007	-0.038	0.01	0.062	-0.024	-0.029	0.026	0.04	0.033	0.048	0.014	0.054	0.031	-0.032
PRPSAP2 (UniProt O60256)	0.07	0.056	-0.043	-0.008	-0.013	-0.088	-0.02	0.008	-0.041	0.159	0.011	0.084	0.003	-0.018	-0.017	0.01	-0.014	0.03	-0.004	-0.012
PDSS2 (UniProt Q86YH6)	0.021	0.016	0.12	0.024	0.048	-0.069	0.05	0.055	0.02	0.018	0.159	0.218	-0.053	-0.013	-0.019	-0.076	0.07	-0.025	-0.154	-0.042
PDE12 (UniProt Q6L8Q7)	-0.035	-0.056	-0.008	0.04	0.003	-0.038	0.026	0.028	-0.078	-0.014	0.014	0.018	-0.098	0.01	0.028	-0.04	-0.005	0.023	-0.019	0.007
PPP6R1 (UniProt Q9UPN7)	-0.098	-0.297 (active)	0	-0.033	0.029	0.026	0.053	0.026	-0.007	-0.048	0.058	-0.064	-0.017	-0.08	0.038	-0.058	-0.013	-0.044	0.034	-0.027
PPP4R3B (UniProt Q5MIZ7)	-0.052	-0.284 (active)	0.05	-0.011	-0.03	-0.074	-0.001	0.06	-0.074	-0.15	-0.008	-0.05	-0.11	0.022	0.057	-0.023	-0.065	-0.033	0.014	0.003
PRKAR1A (UniProt P10644)	0.213	-0.054	-0.068	-0.122	0.071	0.001	0.023	-0.032	0.132	0.705 (active)	-0.067	0.105	0.121	0.007	0.366	0.14	0.13	0.005	0.073	-0.069
PSMC3 (UniProt P17980)	0.032	0.179	-0.021	-0.319 (active)	-0.028	0.079	-0.031	-0.038	0.021	0.018	-0.043	-0.035	0.058	0.011	0	0.06	0.033	0.003	0.026	0.004
PRKCE (UniProt Q02156)	-0.051	-0.125	0.099	0.036	-0.054	-0.067	0.036	0.068	-0.106	-0.16	-0.02	-0.425 (active)	-0.143	-0.052	0.075	-0.133	-0.043	0.006	0.037	-0.06
PTPN12 (UniProt Q05209)	-0.119	-0.465 (active)	0.063	-0.012	-0.077	0.027	0.015	0.014	0.079	-0.043	0.085	-0.148	0.007	0.064	0.063	0.006	0.047	-0.04	0.076	-0.088
PNPLA2 (UniProt Q96AD5)	0.11	0.126	0.015	-0.041	0.013	0.156	-0.044	-0.155	-0.025	-0.068	0.015	-0.028	-0.058	-0.034	-0.039	0	-0.06	0.154	-0.012	-0.056
PTTG1IP (UniProt P53801)	-0.223	-0.05	-0.154	-0.017	-0.176	-0.01	-0.041	0.011	0.009	-0.771 (active)	0.021	-0.03	0.004	-0.085	0.062	-0.011	0.013	-0.246	-0.052	0.129
